From PubChem BioAssay

These molecules were tested on Sonic hedgehog protein (Shh) (assay: Sonic hedgehog microarray binding compounds – biochemical, small-molecule microarray, 635/667 nm fluorescence, primary screen (AID 1151;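 also: Shh protein binding to compounds spotted on small-molecule microarray slides; score combines spot fluorescence intensity with signal-to-noise across triplicate slides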)). Settings: 635 nm fluorescence, higher = more signal.

| SMILES | composite z-score |
| --- | --- |
| C=CCN1C(=O)[C@@]2(Cc3ccccc31)N=C(c1ccc(OCCCO)cc1)O[C@H]2c1ccccc1 | 1.14 |
| [N-]=[N+]=Nc1ccccc1[C@@H]1OC(c2ccc(OCCCO)cc2)=N[C@]1(CCS(=O)(=O)c1ccccc1)C(N)=O | -0.398 |
| CN(C)C(=O)[C@@]1(CCS(=O)(=O)c2ccccc2)COC(c2ccc(OCCCO)cc2)=N1 | -0.977 |
| CCOC(=O)C[C@H]1[C@H](OC(=O)c2cc3ccccc3oc2=O)[C@@H](NC(=O)c2ccccc2)c2cc(OCCCO)ccc2N1C(=O)c1ccc2ccccc2n1 | 0.954 |
| C=CCOC(=O)[C@H]1[C@@H]2C(=O)O[C@@H](c3ccccc3)[C@@H](c3ccccc3)N2[C@@H](c2ccc(OCCOC(=O)[C@H]3C[C@H]4C(=O)N[C@@H](CCCCNC(C)=O)C(=O)N4[C@H]3c3cccc(OCCO)c3)cc2)[C@]12C(=O)Nc1ccccc12 | 2.07 |
| CC(C)C(CO)N1C(=O)[C@@H]2C3C(=O)OCCC/C=C\[C@H]3OC23C=CCN(CCN2CCOCC2)C(=O)[C@@H]13 (stereo not given in full) | 0.856 |
| O=C(NCCN1CCOCC1)C1N=C(c2ccc(OCCCO)cc2)N(c2ccccc2)O1 (stereo not given) | 1.42 |
| COC(=O)[C@@]1(Cc2ccccc2)[C@H]2c3cc(C(=O)N4CCCC4)n(Cc4ccc(S(C)(=O)=O)cc4)c3C[C@H]2CN1C(=O)c1ccccc1 | -0.344 |
| O=C1[C@@]23C=C(Br)[C@H](C[C@@H]2CCOC3)[C@@]12CO2 | 0.534 |
| O=C(c1ccccc1)N1C(=O)[C@]2(COC(c3ccc(OCCCO)cc3)=N2)Cc2ccccc21 | 0.658 |
| Cc1nc2cc(Br)ccc2c(=O)o1 | 0.113 |
| CCCCC(CC)C(O)C1C=CC2C(=O)N(Cc3ccccc3)C(=O)C2N1n1cnnc1 (stereo not given) | -0.405 |
| CC(C)C(O)C1C=CC2C(=O)NC(=O)C2N1Nc1ccc(Cl)cc1Cl (stereo not given) | 0.292 |
| COCCOC(=O)N1C(=O)[C@@]2(c3ccccc31)[C@H](c1ccc(O)cc1)N1[C@H](c3ccccc3)[C@H](c3ccccc3)OC(=O)[C@H]1[C@@H]2C(=O)Nc1nc2ccccc2s1 | 1.13 |
| CC(C)C(=C=CC[C@@H](O)c1ccc(OCCO)cc1)C[C@@H](O)COCc1ccccc1 | 2.09 |
| O=C1C2C=CC(C(O)Cc3ccccc3)N(n3cnnc3)C2C(=O)N1Cc1ccccc1 (stereo not given) | -0.373 |
| COCCOC(=O)N1C(=O)[C@@]2(c3cc(C#Cc4ccc(OC)cc4)ccc31)[C@H](c1ccc(O)cc1)N1[C@H](c3ccccc3)[C@H](c3ccccc3)OC(=O)[C@H]1[C@@H]2C(=O)N1CCc2cc(OC)c(OC)cc2C1 | 0.643 |
| COc1cc2c(cc1O)C(C1CC1)N(Cc1sc3ccccc3c1Cl)CC2 (stereo not given) | -0.206 |

| SMILES | composite z-score |
| --- | --- |
| CC(C)C(=C=CC[C@H](O)c1ccc(OCCO)cc1)CCO | 2.05 |
| CC(=O)NCCCC[C@@H]1NC(=O)[C@@H]2C[C@H](C(=O)NCCCCCNC(=O)CS)[C@H](c3cccc(OCCO)c3)N2C1=O | 1.62 |
| NC(=O)NCC#Cc1ccc2c(c1)[C@]1(C(=O)N2)[C@H](c2ccc(O)cc2)N2[C@H](c3ccccc3)[C@H](c3ccccc3)OC(=O)[C@H]2[C@@H]1C(=O)O | -0.453 |
| COc1cc(Br)cc(C(O)C2C=CC3C(=O)N(C)C(=O)C3N2N2CCCCC2)c1OC (stereo not given) | -1.49 |
| COc1ccc(CCNC(=O)[C@@H]2c3ccccc3C(=O)N(Cc3ccccc3Cl)[C@H]2c2ccc(CO)cc2)cc1 | -0.214 |
| CCCCN1CC=CC23O[C@@H]4C=CCCOC(=O)C4[C@H]2C(=O)N(CCCCCCO)[C@@H]3C1=O (stereo not given in full) | 1.65 |
| CCOC(=O)C[C@H]1[C@H](OC(=O)c2ccc(C(=O)c3ccccc3)cc2)[C@@H](NC(=O)c2ccccc2)c2cc(OCCCO)ccc2N1C(=O)c1ccc2ccccc2n1 | -0.25 |
| C=CCOC(=O)[C@H]1[C@@H]2C(=O)O[C@@H](c3ccccc3)[C@@H](c3ccccc3)N2[C@@H](c2ccc(OCCOC(=O)[C@H]3C[C@H]4C(=O)N[C@@H](CCCC[N+](C)(C)C)C(=O)N4[C@H]3c3ccc(O)cc3)cc2)[C@]12C(=O)Nc1ccc(I)cc12 | 2.22 |
| CC(CO)N1C(=O)[C@@H]2C3C(=O)OCCC/C=C\[C@H]3OC23C=CCN(C(C)(C)C)C(=O)[C@@H]13 (stereo not given in full) | 0.777 |
| CC1CC/C=C\[C@H]2OC34C=CCN(C(C)(C)C)C(=O)[C@H]3N(C(C)CO)C(=O)[C@@H]4C2C(=O)O1 (stereo not given in full) | 0.622 |
| COc1ccc(C#Cc2ccc3c(c2)[C@]2(C(=O)N3)[C@H](C(=O)Nc3nc4ccccc4s3)[C@H]3C(=O)O[C@H](c4ccccc4)[C@H](c4ccccc4)N3[C@@H]2c2ccc(O)cc2)cc1 | 2.02 |
| C=CCC(OC(C)=O)[C@@H]1[C@@H](N(Cc2ccc(-c3ccccc3)cc2)C(=O)Cc2ccc(OC)cc2)c2cc(OCCCO)ccc2N1C(=O)Cc1ccc2ccccc2c1 (stereo not given in full) | 0.412 |
| CN1C(=O)C2C=CC(C(O)C#Cc3ccccc3)N(N3CCCCC3)C2C1=O (stereo not given) | 0.841 |
| C=CC(=C)[C@H]1Oc2ccccc2S(=O)(=O)N2CCC[C@@H]12 | 0.0906 |
| C=CCC(OC(C)=O)[C@@H]1[C@@H](N(Cc2ccc(-c3cccc(C(F)(F)F)c3)o2)C(=O)c2ccc(C)cc2)c2cc(OCCCO)ccc2N1C(=O)Cc1ccc2ccccc2c1 (stereo not given in full) | 0.223 |
| COCCOC(=O)N1C(=O)[C@@]2(c3cc(C#CCC(C(=O)OC)C(=O)OC)ccc31)[C@H](C(=O)N1CCN(c3ncccn3)CC1)[C@H]1C(=O)O[C@H](c3ccccc3)[C@H](c3ccccc3)N1[C@@H]2c1ccccc1OCCO | 2.19 |
| CC(C)=CCCC(C)=CC(O)C1C=CC2C(=O)N(C)C(=O)C2N1Nc1ccccc1 (stereo not given) | 1.32 |
